Bioassay records (PubChem)
WT yeast gro inh: growth inhibition of WT yeast, mitochondrial fusion screen | mitochondrial fusion phenotypic screen, WT strain | inhibition, % at 10 µM | 190,000 tested, 2.1% active | AID 1362; in the data active means inhibition above about 58%; tested in S. cerevisiae
Platelet DG rel: modulates dense granule release in human platelets. human platelet-rich plasma, SFLLRN dense granule ATP release, luminescence. inhibition, %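 (compounds screened at 7.5 µM in platelet-rich plasma)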. 300,000 tested, 0.22% active. AID 1663;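 active means mean replicate score, as percent of positive control, at or above 50; inconclusive means mean below 50 but at least one replicate at or above 50; inactive means mean and every replicate below 50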
TPT1 inhibitor: inhibitors of Candida albicans tRNA 2'-phosphotransferase TPT1; recombinant caTPT1, FP RNA substrate dephosphorylation; inhibition, % at 5 µM; 300,000 tested, 0.81% active; AID 1962;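 active means inhibition above the mean of all tested compounds plus 3 SD, set per screening campaign, cut at about 24% in these data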;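 further: plate controls were DMSO alone for no effect and ferristatin control at 100 nM for full effect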
Rtt109 Vps75: blocks Candida albicans Rtt109/Vps75 acetyltransferase activity | purified Rtt109/Vps75, ThioGlo CoA-SH fluorescence, 4 h | Q5AAJ8 | 330,000 tested, 0.16% active | inhibition, % at 34.9 µM | AID 540336;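 active means inhibition of at least 50% in every replicate; inconclusive means best replicate reaches 50% inhibition but some replicates fall short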
Target sequence (Q5AAJ8 whole entry, looked up): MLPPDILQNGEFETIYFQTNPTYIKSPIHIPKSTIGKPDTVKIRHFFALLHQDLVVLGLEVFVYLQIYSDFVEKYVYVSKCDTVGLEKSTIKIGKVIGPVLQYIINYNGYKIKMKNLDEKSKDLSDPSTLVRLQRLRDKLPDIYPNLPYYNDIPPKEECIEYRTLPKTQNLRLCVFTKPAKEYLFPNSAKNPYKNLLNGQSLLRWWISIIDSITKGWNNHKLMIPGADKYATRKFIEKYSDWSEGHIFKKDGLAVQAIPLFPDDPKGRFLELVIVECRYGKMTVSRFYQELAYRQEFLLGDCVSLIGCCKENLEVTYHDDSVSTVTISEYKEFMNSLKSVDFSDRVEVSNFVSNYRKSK
SKKanGAS inh: SKKanGAS growth inhibition; S. pyogenes SKKanGAS, kanamycin growth, BacTiter-Glo, 6 h; 300,000 tested, 1.3% active; inhibition, % at 7.5 µM;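 active means mean replicate score, as percent of positive control median, at least 50; inconclusive means mean below 50 but one replicate at or above 50; inactive means mean and every replicate below 50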;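 further: strain carries kanamycin resistance gene driven by streptokinase promoter and grows in 40 µg/ml kanamycin; loss of luminescence reflects streptokinase promoter inhibition or plain growth inhibition; 0% = median of DMSO wells and 100% = positive control at its reference dose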
PHOSPHO1 inh: inhibitors of human PHOSPHO1 phosphatase | inhibition, % at 13.3 µM | Q8TCT1 | 290,000 tested, 1.1% active | recombinant PHOSPHO1, absorbance phosphatase assay; in the data active means inhibition above about 60%
Numbers without * were called inactive; u = inconclusive; x = no result shown. Rows were chosen to be rich in hits. Some 3.9% of all compounds tested hit in one or more screens of this group.

SMILES	WT yeast gro inh	Platelet DG rel	TPT1 inhibitor	Rtt109 Vps75	SKKanGAS inh	PHOSPHO1 inh
CSCc1nnc(NC(=O)c2ccc(S(=O)(=O)N(CC(C)C)CC(C)C)cc2)o1	72*	4	x	x	80*	35
CC(=O)Nc1ncc(Cc2cccc(Cl)c2)s1	12	-3	-1	-4	5	60*
CC1CN(c2ccc(NC(=S)NNCCC#N)cc2)CC(C)O1 (centres undefined)	x	1	0	-30	1	-2
Cc1onc(-c2ccccc2)c1C(=O)NNC(=S)NC(=O)/C=C/c1cccs1	-20	-3	-2	16	95*	-24
O=C(c1cccc([N+](=O)[O-])c1)N1CCN(c2n[nH]c(=O)[nH]c2=O)CC1	x	-2	-2	-2	-7	40
Oc1ccc(NC(=S)Nc2ccc(F)cc2)cc1	x	1	-1	-1	1	24
COCCN(C(=O)COC(=O)c1cc2c(s1)CCCC2)c1c(N)n(Cc2ccccc2)c(=O)[nH]c1=O	x	5	4	9	1	x
COc1ccc(Cl)cc1Nc1nc(-c2sc(NC(=O)c3ccccc3)nc2C)cs1	26	9	5	x	19	-53
CCCCN(C(=O)CSc1ncn[nH]1)c1c(N)n(Cc2ccccc2)c(=O)[nH]c1=O	x	x	x	-1	x	x
O=C(/C=C\Nc1ccccn1)c1ccc(Cl)cc1	11	x	1	62*	x	37
O=C(Nc1nnc(-c2cccs2)o1)C1CC1	-6	31	0	12	3	0
COC(=O)C(C)NC(=S)N1CCN(c2c(F)cc3c(=O)c(C(=O)O)cn(C4CC4)c3c2OC)CC1C (centres undefined)	x	-9	-2	3	95*	46
COc1ccc(C2SCC(=O)N2CC23CC4CC(CC(C4)C2)C3)cc1 (centres undefined)	76*	0	2	-29	21	23
Cc1occc1C(=O)Nc1cnn(CCCC(=O)O)c1	x	-1	-1	-7	-1	27
Cc1ccc(-n2ccc(=O)c(C(=O)Nc3ccc(S(=O)(=O)Nc4nccs4)cc3)n2)cc1	x	-5	-1	-1	8	20
C[N+](C)(C)C/C=C1/COCO1	-10	4	-2	9	1	90*
COc1ccc(C(=O)NC(=S)NCc2ccccc2)cc1	6	-11	-1	13	-6	62*
CN1CCN(C(c2ccc(C(F)(F)F)cc2)c2cc(Cl)c3cccnc3c2O)CC1 (centres undefined)	x	3	-2	x	104*	-104
Cc1ccc(C)c(SCC(=O)Nc2ccc(C)c(S(=O)(=O)N3CCOCC3)c2)c1	x	x	x	1	x	x
CCOC(=O)C1CCCN(S(=O)(=O)c2ccc3c(c2)CC(C)N3C(=O)C2CC2)C1 (centres undefined)	x	1	-3	3	-10	36
Cc1ccc(/C=C/C(=O)N2CCCC(C)C2)cc1 (centres undefined)	-12	16	0	-1	-1	-34
Cc1nn(-c2ccccc2)nc1C(=O)c1c(C)[nH]n(-c2ccccc2)c1=O	x	1	-5	-3	61*	37
Cc1nc2ccccc2c2oc(C(=O)Nc3ccc(C(C)C)cc3)cc12	61*	16	-2	x	39	-7
CC1(C)CC2CC(C)(CN2C(=O)c2cc(-c3ccccc3O)on2)C1 (centres undefined)	63*	19	-1	-2	5	-9
Clc1ccc2c(N/N=C/c3cccnc3)ccnc2c1	28	-6	-2	-14	-23	-8
SMILES	WT yeast gro inh	Platelet DG rel	TPT1 inhibitor	Rtt109 Vps75	SKKanGAS inh	PHOSPHO1 inh
COc1ccc2cc(C(c3nnnn3Cc3ccc(F)cc3)N3CCCCCC3)c(=O)[nH]c2c1 (centres undefined)	7	-9	6	-7	-6	-42
O=C(Nc1ccc(Cl)c(Cl)c1)C1=Cc2ccccc2OC1	88	8	5	-8	75*	-16
CCOC(=O)C1CCN(S(=O)(=O)c2ccc3c(c2)CC(C)N3C(=O)C2CCC2)CC1 (centres undefined)	x	-4	-1	54*	-1	43
CC1c2cc3c(cc2CCN1C(=O)c1cccc(Cl)c1)OCCCO3 (centres undefined)	x	-3	1	-4	1	21
COc1ccc(/C=C/c2nc3ccccc3n2Cc2ccccc2OC)cc1	75*	9	-3	2	25	10
O=C(Nc1ccc(OC(F)(F)F)cc1)N1CCN(c2ccnc3cc(Cl)ccc23)CC1	x	-19	-3	6	65*	23
Cc1cc(=O)oc2c3c(cc(OCC(=O)NC4CC4)c12)OC(C)(C)CC3	x	-2	-2	-22	88*	-80
Cc1ccc(NCC(=O)N/N=C/c2cc3ccccc3nc2Cl)cc1	68*	0	-3	-9	3	-16
O=C(COC(=O)C1CCN(c2ccc(C(F)(F)F)cn2)CC1)NCc1ccc(F)cc1	x	-7	-1	3	-8	x
Cc1cc(C)cc(C(=O)NCC(=O)N2CCC(C(N)=O)CC2)c1	x	x	x	2	x	x
O=C(CNC(=O)c1ccc(Cl)cc1Cl)OCCOc1ccccc1F	x	x	x	-4	x	x
Cc1cccc(C(=O)NC(=S)Nc2ccc(Cc3ccncc3)cc2)c1	61*	4	-3	22	26	42
COc1cc2c(cc1OC)-c1cc(Nc3ccc(F)cc3)nc(=O)n1CC2	x	95*	1	-5	-1	37
CCCn1c2ccccc2c2cnn(CC(=O)NCCCN3CCCC(C)C3)c(=O)c21 (centres undefined)	x	3	-5	9	-3	42
O=C(Cn1cc(COc2ccc(Br)cc2[N+](=O)[O-])nn1)c1ccc(O)cc1	x	x	x	-2	x	x
CCCc1c(C)nn(-c2ncccc2[N+](=O)[O-])c1C	3	9	-2	1	7	60*
CCc1ccccc1Nc1nc(N)nc(COC(=O)C2CCN(C(=O)c3ccc(F)cc3)CC2)n1	x	x	x	6	x	x
O=C(CNC(=O)c1ccccc1F)OCn1nnc2ccccc2c1=O	x	x	x	-10	x	x
CCNC(=S)N/N=C(\C)c1cc2ccccc2o1	8	-1	1	1	-2	-16
CSc1cccc(NS(=O)(=O)c2cn(C)cn2)c1	x	-8	-2	30	5	14
COc1cc(N2N=C(c3ccccc3)CC2c2ccccc2)c(C=O)cc1C=O (centres undefined)	x	0	-6	10	55*	39
COc1cccc(C(=O)NCC2(c3ccc(OC)c(OC)c3)CCCC2)c1	x	2	-1	-1	-3	-60
CC1(c2ccc3c(c2)OCCO3)NC(=O)N(CC(=O)Nc2ccccc2F)C1=O (centres undefined)	x	x	x	-9	x	x
Cc1ccc(O)c(C2=NNC(c3ccc(Cl)cc3)C2)c1 (centres undefined)	x	1	5	-1	57*	27
FC(F)(F)c1cc(Nc2ccccc2)nc(-c2ccccn2)n1	x	1	-1	2	77*	20
